Shown are actives, neighbours in structure and some others; about 7.6% of the full set was active somewhere.
TSHR ag: qHTS Assay for Agonists of the Thyroid Stimulating Hormone Receptor. Thyrotropin receptor (Homo sapiens), P16473. HEK293-CNG-TSHR cells (CNG channel as cAMP sensor), membrane potential dye, cAMP. Potency, µM (doses to about 57.1 µM), without a hit: top-dose activation, hits mostly activators. 73,000 compounds, 0.48% hits. AID 926, 2007; active = well fitted activation curve with a large enough effect in the main read-out, with a control signal flat, not every such curve was filed as active; inconclusive = small, poorly fitted or top-dose-only effect, or a change in a side signal; inactive = no such curve, though single readings can be large or run the other way; % of control where 0% means no effect;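 also: the control signal comes from parental cells without the receptor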
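HEK 293 cells stably expressing TSHR and a modified CNG channel, with CNG-only parental cells as counterscreen, were preloaded 60 min at room temperature with membrane potential dye containing 100 uM RO 20-1724. Compound exposure was 30 min, and depolarization was read as fluorescence at 590 nm.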
ERK AVP inh: qHTS Assay for Inhibitors of the ERK Signaling Pathway using a Homogeneous Screening Assay | 72,000 compounds, 0.99% hits | HEK293-V1b, vasopressin-stimulated pERK AlphaScreen | Potency, µM (highest dose often 57.5 µM), inactives show top-dose activity, negative = inhibition, hits mostly inhibitors; also: % is scaled to controls: 0 for no effect and ±100 for the full control effect; nearly all actives have a fitted effect of over 55% in size
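qHTS, compounds titrated on V1b-expressing HEK293 cells. Preincubation 30 min at 37C, vasopressin 25 nM for 5 min, lysis 10 min, bead incubation 5 hr at room temperature.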
Tau filament bind: qHTS Assay for Tau Filament Binding. Potency, µM (highest dose often 57.1 µM), without a hit: at the top dose activity change, negative = inhibition. 71,000 compounds, 2% hits. recombinant tau filaments, thioflavin S fluorescence, 15 h; filaments grown with octadecylsulfate alongside compound. Microtubule-associated protein tau (Homo sapiens), P10636. AID 596, 2007;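 also: % is scaled to controls: 0 for no effect and ±100 for the full control effect; actives lower thioflavin S fluorescence by blocking filaments or displacing dye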
Target sequence (P10636 whole entry, looked up): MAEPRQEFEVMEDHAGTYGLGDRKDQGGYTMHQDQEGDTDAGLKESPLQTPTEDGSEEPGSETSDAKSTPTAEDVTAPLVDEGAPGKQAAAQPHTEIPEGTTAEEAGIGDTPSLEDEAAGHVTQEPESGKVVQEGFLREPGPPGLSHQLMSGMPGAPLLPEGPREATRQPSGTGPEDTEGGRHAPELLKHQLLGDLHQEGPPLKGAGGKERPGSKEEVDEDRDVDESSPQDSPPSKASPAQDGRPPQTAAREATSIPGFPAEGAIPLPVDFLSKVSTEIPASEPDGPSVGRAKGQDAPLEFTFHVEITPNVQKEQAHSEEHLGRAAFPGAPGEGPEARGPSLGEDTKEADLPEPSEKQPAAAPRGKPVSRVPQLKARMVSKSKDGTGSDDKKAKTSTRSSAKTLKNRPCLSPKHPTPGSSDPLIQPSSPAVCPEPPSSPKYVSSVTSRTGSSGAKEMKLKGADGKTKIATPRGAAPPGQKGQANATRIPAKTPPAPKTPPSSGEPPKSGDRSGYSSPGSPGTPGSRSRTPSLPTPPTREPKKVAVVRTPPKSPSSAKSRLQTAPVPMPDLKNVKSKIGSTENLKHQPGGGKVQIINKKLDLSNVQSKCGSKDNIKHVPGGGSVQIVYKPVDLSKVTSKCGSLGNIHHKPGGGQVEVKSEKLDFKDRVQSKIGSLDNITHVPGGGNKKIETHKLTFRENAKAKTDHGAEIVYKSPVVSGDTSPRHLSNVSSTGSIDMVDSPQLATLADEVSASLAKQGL
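Read-out: ThS fluorescence, 450 nm excitation/510 nm emission; lower signal marks blocked filament formation or displaced dye. Tau at 1 uM with 30 uM ODS, 10 uM ThS, 5 mM DTT, 100 mM NaCl, 10 mM HEPES pH 7.4; 15 h, 37 C.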
CRE Fsk mod: Cell signaling CRE-BLA (Fsk stim). CHO CRE-bla reporter (cAMP response element driving beta-lactamase), forskolin EC10, beta-lactamase ratio. Potency, µM (series often up to 38.2 µM), without a hit: top-dose activity change, negative = inhibition, most hits filed as activators. 71,000 compounds, 2.5% hits. AID 662, 2007; active = well fitted activation curve with a large enough effect in the signal ratio, with a control signal flat, not every such curve was filed as active; inconclusive = small, poorly fitted or top-dose-only effect, or effect the other way, or a change in a side signal; the % refers to the signal ratio; also: % of control where 0% means no effect
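Beta-lactamase reporter under a cAMP responsive element in CHO cells; compounds tested in titration series against EC10 NKH 477, 3 h at 37 °C. Read-out: CCF4 FRET ratio 460nm/530nm (excitation 405nm) giving %Activity, fitted to AC50.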
HEK293 cAMP ctrl: qHTS Assay for Agonists of the Thyroid Stimulating Hormone Receptor: Activators of Intracellular cAMP Concentrations in Parental HEK 293; parental HEK293 CNG cAMP sensor, membrane potential fluorescence; Potency, µM (series often up to 57.1 µM), for the others: at the top dose activation, actives largely listed as activators; 73,000 compounds, 2.5% hits; AID 938, 2007; also: % of control where 0% means no effect; nearly all actives have a fitted effect of over 55% in size
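Parental HEK 293 cells stably expressing a modified CNG channel (no TSHR) report cAMP rise as membrane depolarization. Membrane potential dye with 100 uM RO 20-1724 was loaded for 60 min at room temperature, then compound added for 30 min; fluorescence read at 590 nm.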
* marks the source's active call; other numbers are inactive results; i = inactive; ? = inconclusive; . = not tested or not shown; [ ] = remark or other dose. Unless noted, calls follow the shape of the dose curve; as a rule, active = well fitted curve in the direction sought with a large enough effect; inconclusive = small, poorly fitted or top-dose-only effect, or another doubt; inactive = no such curve, though single readings can be large; an effect the other way counts as inactive or inconclusive. Potency is read from the fitted curve at half-maximal effect.

SMILES	TSHR ag	ERK AVP inh	Tau filament bind	CRE Fsk mod	HEK293 cAMP ctrl
O=C(Oc1ccccc1)N1CCC2(CC1)CCN(c1ccncc1)CC2	?	?	46.2%	18.1%	7.94µM*
CCOc1cc(N2CCOCC2)c(OCC)cc1NC(=O)c1nc2nc(C)cc(C)n2n1	-7.6%	-8.7%	25.1µM*	5.01µM*	-13.7%
Clc1ccc2c(c1)C1OCCC1C(c1ccco1)N2 (stereo not given)	.	-22.2%	25.1µM*	-7.9%	-12.1%
COc1ccccc1-c1cc(NCc2cnc(C)cn2)ncn1	?	-8.7%	-4.4%	3.6%	?
CCCOC(=O)c1ccc(Oc2c(-c3ccc(O)cc3O)n[nH]c2C)cc1	9.1%	-11.9%	20µM*	-10.8%	6.5%
N#Cc1cccc(-c2nc(NCc3ccccc3)c3ccccc3n2)c1	14.7%	20µM*	1.7%	?	7.4%
CO/N=C\c1ccc(C(=O)N2[C@H](c3ccc(C)cc3)[C@@H](C)CC[C@H]2C(=O)OC)cc1	?	12.7%[11.5 µM]	.	.	2µM*
CS(=O)(=O)Nc1cccc(-c2nc(NCc3ccccc3)c3ccccc3n2)c1	?	-27.6%	-16.8%	?	25.1µM*
CC(=O)[C@H]1CC[C@@H]2[C@]1(C)CC=C1[C@]23C=C[C@]2(C[C@H](O)CC[C@@]12C)[C@H](C(=O)O)[C@@H]3C(=O)O	9.9%[11.4 µM]	5.0%[11.5 µM]	-2.8%[11.4 µM]	3.9%[7.6 µM]	-6.4%[11.4 µM]
COCCNC(=O)c1cn(C)c(=O)c2cc(OC)c(OC)cc12	3.0%[11.4 µM]	-11.1%	6.4%	?	12.0%
COc1cccc(NC(=O)c2oc3ccccc3c2NC(=O)C(C)(C)C)c1	?	13.2%	-7.1%	15.8%	1µM*
COc1cccc(NC(=O)c2oc3ccccc3c2NC(=O)c2ccc3c(c2)OCO3)c1	.	11.3%	46.7%	14.5%	15.9%
Cn1c(=O)c(-c2ccc(F)cc2)nc2cnc(Nc3ccccc3)nc21	-2.8%	-29.3%	?	0.631µM*	2.9%
CCS(=O)(=O)Nc1c(C(=O)OC)[nH]c2ccccc12	1.7%	0.4%	-5.9%	-24.8%	-1.3%
CN1C=CC=C/C1=C1\SC(=S)N(C2CCCCC2)C1=O	-24.7%[11.4 µM]	?	3.98µM*	?	-26.6%[11.4 µM]
C=CC1CO1 (stereo not given)	?	15.1%	6.0%	-1.2%	?
[N-]=[N+]=Nc1ccc(C(=O)CSC[C@@H](NC(=O)CC[C@@H](N)C(=O)O)C(=O)NCC(=O)O)cc1	-12.6%	12.3%	0.9%	-1.2%	19.2%
Cc1ccc(-n2nnnc2SCC(=O)c2cc(C)n(-c3cc(C)on3)c2C)c(C)c1	23.2%[11.4 µM]	14.4%	7.7%	-9.0%	25.1%
CCN1C(=O)/C(=C2/C=CC=CN2C)OC1=S	7.6%[11.4 µM]	-10.4%	4.5%[11.4 µM]	?	-2.9%[11.4 µM]
CCOC(=O)OCC1OC(c2cc(C)cc(C)c2)C=CC1OC(=O)OCC (stereo not given)	0.3%[11.4 µM]	15.3%[11.5 µM]	.	.	-2.2%[11.4 µM]
N#Cc1nc(COc2ccccc2)oc1N1CCN(Cc2ccccc2)CC1	?	-19.6%	-5.6%	?	12.6µM*
O=C(N1CCOCC1)N1CCN(c2ccccn2)CC1	-3.4%	-2.3%	3.4%	10.1%	-20.9%
COC(=O)C(C(C)=O)C(NC(=O)NCc1ccccc1)c1ccccc1 (stereo not given)	-3.5%[11.4 µM]	9.8%[11.5 µM]	.	.	6.4%[11.4 µM]
CCn1c(CCCc2nc3c([nH]2)c(=O)n(C)c(=O)n3C)nc2c1c(=O)n(C)c(=O)n2C	-3.4%[11.4 µM]	23.5%[11.5 µM]	1.8%[11.4 µM]	18.1%[7.6 µM]	-3.9%[11.4 µM]
CCOC(=O)C1=C(C)OC(N)=C(C#N)C1c1ccoc1 (stereo not given)	3.0%	.	.	.	21.8%
SMILES	TSHR ag	ERK AVP inh	Tau filament bind	CRE Fsk mod	HEK293 cAMP ctrl
Cc1cccc(CNc2ccnc(-c3ccoc3)n2)c1	7.5%	7.4%	-10.5%	?	11.7%
CC[C@H](NC(=O)c1c(C)c(-c2ccccc2)nc2ccccc12)c1ccccc1	?	35.6%	-15.3%	?	15.8µM*
COc1ccc(Oc2ncc3nc(CCc4ccccc4)c(=O)n(C[C@H]4CCCO4)c3n2)cc1	?	-2.7%	-17.0%	?	10µM*
Cc1ccc(C)c(-c2nc3ccc(N)cc3[nH]2)c1	3.2%	20.9%	-28.6%	-26.4%	10.3%
CN(C)c1ccc(NC(=O)CN2CCC(C(=O)c3ccc(F)cc3)CC2)cc1	4.1%	-24.6%	15.8µM*	-7.2%	-0.1%
CN(C)Cc1ccccc1-c1nccc(N(C)Cc2ccco2)n1	?	1.9%	46.0%	5.9%	31.6µM*
CCOC(=O)c1oc2ccccc2c1CSc1nnnn1-c1ccccc1	?	-20.0%	66.3%	11.7%	15.8µM*
c1cn(CCCNc2ncnc3sc4c(c23)CCC4)cn1	7.0%	-27.0%	6.4%	14.1%	9.3%
CCCC(=O)Nc1cc(-c2nn(C)c(=O)c3ccccc23)ccc1N1CCCCC1	.	?	18.1%	2µM*	22.6%
O=C(Oc1cc2oc(=O)c3c(c2cc1Cl)CCCC3)c1ccco1	19.0%	-9.1%	22.6%	?	5.4%
CC(C)C[C@@H](CC(=O)N[C@@H](CCCN)CC(=O)N[C@@H]1CCNC[C@H]1C(=O)N[C@H](CC(=O)N[C@@H](CCC(=O)O)CC(=O)O)Cc1c[nH]c2ccccc12)NC(=O)[C@@H]1CCCC[C@H]1N	3.6%	.	-14.5%	-16.0%	7.2%
COc1ccc2[nH]cc(CCNc3cc(-c4ccc(C(=O)N(C)C)cc4)ncn3)c2c1	0.3%	-8.3%	-6.7%	?	-5.2%
ON=C1CCCCC1	?	-9.5%	0.4%	-4.6%	-28.8%
COc1ccc(OC)c(C2CC(=O)c3c([nH]c(C(=O)OC(C)C)c3C)C2)c1 (stereo not given)	26.6%	-25.7%	i	3.16µM*	29.6%
Cn1c(=O)oc2cc(S(=O)(=O)NCCC(=O)N3CCc4ccccc43)ccc21	-1.0%	11.7%	15.8µM*	-1.5%	3.7%
O=C(Nc1ccc([N+](=O)[O-])cc1Cl)c1cc(Cl)ccc1O	?	-12.4%	3.7%[25.6 µM]	?	0.501µM*
CCCCCCC1=Cc2cc(OC)c(OC)cc2C(CC(=O)/C=C/OC)O1 (stereo not given)	-2.8%[11.4 µM]	28.1%[11.5 µM]	.	.	3.2%[11.4 µM]
Cc1cccc2cc3c(NC(=O)C(C)C)nn(C)c3nc12	-8.7%	1.6%	11.9%	3.16µM*	-13.8%
Nc1nc(/C(=C/CC(=O)O)C(=O)NC2C(=O)N3C(C(=O)O)=CCSC23)cs1 (stereo not given)	.	22.7%	.	.	.
CC(=O)Nc1cccc(NC(=O)c2c(-c3c(Cl)cccc3Cl)noc2C)c1	2µM*	0.5%	4.7%[11.4 µM]	?	-11.7%[11.4 µM]
N/N=C1/c2ccccc2N[C@H]1OC(=O)Nc1ccccc1	-11.0%[11.4 µM]	-15.6%[11.5 µM]	3.16µM*	?	-9.2%[11.4 µM]
CN(C)c1ccc(NC(=O)Cn2ncn3c(cc4ccccc43)c2=O)cc1	-13.7%	-15.1%	12.6µM*	?	-9.0%
COCC(=O)N1CCC2(CC1)CCN(c1ccccn1)CC2	21.8%	6.6%	6.1%	-1.8%	-7.9%

Assay outcomes deposited in PubChem by National Center for Advancing Translational Sciences (NCATS).
